Active and inactive are the calls of the source. The calls were made as follows: active = hit-call score of the fitted dose curve at least 0.9, where 1 is the maximum; inactive = score below 0.9.
Target: CCAAT/enhancer-binding protein beta (Homo sapiens) (UniProt P17676)
Assay: ATG_C_EBP_CIS: Attagene CIS-FACTORIAL HepG2 Assay for human CCAAT/Enhancer Binding Protein (C/EBP) beta (AID 2282927)
Details: HepG2 Attagene cis-factorial transcription factor reporter; actives raise or lower the signal
Experimental: ATG_CIS is a cell-based, multiplexed-readout assay that uses HepG2, a human liver cell line, with measurements taken at 24 hours after chemical dosing in a 24-well plate.ATG_C_EBP_CIS is one of 52 assay component(s) measured or calculated from the ATG_CIS assay. It is designed to make measurements of mRNA induction, a form of inducible reporter, as detected with fluorescence intensity signals by Reverse transcription polymerase chain reaction (RT-PCR) and Capillary electrophoresis technology.Data from the assay component ATG_C_EBP_CIS was analyzed into 1 assay endpoint. This assay endpoint, ATG_C_EBP_CIS, was analyzed with bidirectional fitting relative to DMSO as the negative control and baseline of activity. Using a type of inducible reporter, measures of mRNA for gain or loss-of-signal activity can be used to understand the reporter gene at the transcription factor-level as they relate to the gene CEBPB. Furthermore, this assay endpoint can be referred to as a primary readout, because this assay has produced multiple assay endpoints where this one serves a reporter gene function. To generalize the intended target to other relatable targets, this assay endpoint is annotated to the dna binding intended target family, where the subfamily is basic leucine zipper.
Human liver HepG2 cells are transiently transfected with multiple reporter transcription units (MRTUs) in 6-well plates using FuGene 6 reagent (Roche; 3 ml FuGene/1 mg DNA). The MRTU constructs are regulated by a cis-regulating element (promoter). […] A major difference between the CIS and TRANS system is that in CIS activities of endogenous TFs are measured, whereas the TRANS assay evaluates changes in activities of exogenous, chimeric NR-Gal4 proteins. […] At the end of 24 hour incubation, total RNA was isolated using TriZol reagent (Invitrogen). The isolated RNA is then reverse-transcribed using oligo(dT) primer and Mo-MLV reverse transcriptase (Invitrogen) with DNAse I (Ambion) treatment for 30 min. The one-tenth of the produced cDNA was amplified by PCR using Taq DNA polymerase (Invitrogen) and two reporter sequence-specific primers. The PCR products were fluorescently labeled by primer extension with 6-arboxyfluorescein (6-FAM) 5'-labeled reporter sequence-specific primer (2 min at 95 C, 20 s at 68 C and 10 min at 72 C) and these products were digested with 5U of HpaI (New England Biolabs) for 2h at 37 C. The fragments were purified using Qiaquick PCR columns (Qiagen), analyzed on an ABI 3130xL genetic analyzer (Applied Biosystems) with peak positions identified by using a set of X-rhodamine (ROX)-labeled MapMarker1000 molecular weight standards (BioVentures). The raw capillary electrophoresis data was processed using Attagraph software (Attagene).

Chain of CCAAT/enhancer-binding protein beta (Homo sapiens) (P17676 whole entry, looked up): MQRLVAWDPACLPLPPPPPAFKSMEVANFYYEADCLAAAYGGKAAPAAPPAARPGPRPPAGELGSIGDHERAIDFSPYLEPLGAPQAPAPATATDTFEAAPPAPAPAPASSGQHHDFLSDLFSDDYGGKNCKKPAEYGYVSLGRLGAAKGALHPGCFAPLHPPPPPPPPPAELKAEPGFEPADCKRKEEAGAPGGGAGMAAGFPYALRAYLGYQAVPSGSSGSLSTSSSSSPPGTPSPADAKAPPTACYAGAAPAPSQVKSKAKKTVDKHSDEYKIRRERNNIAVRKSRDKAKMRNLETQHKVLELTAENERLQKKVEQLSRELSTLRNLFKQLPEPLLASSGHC

Compound	outcome	AC50
COC(=O)c1ccc(OC)cc1	inactive	
C=CCCC(=O)/C=C/C1C(C)=CCCC1(C)C (stereo not given)	inactive	
Cc1cccc(Nc2ccccc2)c1	inactive	
CC1(C)C2=CCCC(C)(C)[C@]23CC[C@H]1C3	inactive	
OCC(O)c1ccccc1 (stereo not given)	inactive	
CC1=C(Br)C(=O)C(Br)=C/C1=C(/c1ccccc1S(=O)(=O)O)c1cc(Br)c(O)c(Br)c1C	inactive	
Oc1c(Cl)cc(Cl)c(Cl)c1Cc1c(O)c(Cl)cc(Cl)c1Cl		0.561 µM (active)
FC(F)(F)COCC(F)(F)F	inactive	
C=C(C)C(=O)OCCOCCOCCOC(=O)C(=C)C	inactive	
COC(=O)Nc1ccc(Cl)c(Cl)c1	inactive	
CC(C)CCCCCCCCCCCCCCC(=O)O	inactive	
CCOC(=O)CCc1ccccc1	inactive	
CC(C)=CCCC(C)CC(=O)O (stereo not given)	inactive	
CC1(C)C(=O)N(Cl)C(=O)N1Br	inactive	
C[Si]1(C)O[Si](C)(C)O[Si](C)(C)O1	inactive	
CCOc1ccc(N=Nc2ccc(C=Cc3ccc(N=Nc4ccc(OCC)cc4)cc3S(=O)(=O)O)c(S(=O)(=O)O)c2)cc1	inactive	
COc1ccc(CCO)cc1	inactive	
C[C@@H]1CCN(C(=O)[C@H](CCCN=C(N)N)NS(=O)(=O)c2cccc3c2NC[C@H](C)C3)[C@@H](C(=O)O)C1	inactive	
C=C(C)[C@H]1CC=C(C)C(=O)C1	inactive	
Cc1cc(S(=O)(=O)O)ccc1N=Nc1c(O)ccc2ccccc12	inactive	

Compound	outcome	AC50
CC(=O)O[C@@H]1CC2CCC1(C)C2(C)C (stereo not given in full)	inactive	
C[C@H](CCC(=O)NCC(=O)O)[C@H]1CC[C@H]2[C@@H]3[C@H](O)C[C@@H]4C[C@H](O)CC[C@]4(C)[C@H]3C[C@H](O)[C@]12C	inactive	
CN(c1nccc(=O)[nH]1)C1CCN(c2nc3ccccc3n2Cc2ccc(F)cc2)CC1	inactive	
COc1ccc(N)c([N+](=O)[O-])c1	inactive	
CC1C2CC(CC2C2CCCC(O)C2)C1(C)C (stereo not given)	inactive	
CCCCCCCCc1ccc(S(=O)(=O)O)cc1	inactive	
N[C@@H](Cc1cc(I)c(Oc2cc(I)c(O)c(I)c2)c(I)c1)C(=O)O	inactive	
CCOc1ccc(NC(=O)CC(C)O)cc1 (stereo not given)	inactive	
COC(C)(C)CC(C)=O	inactive	
Cc1cc(C)nc(NS(=O)(=O)c2ccc(N)cc2)n1	inactive	
Nc1ccc2cc(S(=O)(=O)O)cc(O)c2c1N=Nc1ccccc1C(F)(F)F	inactive	
CCCCCCCCCCCCCCN(CCO)CCO	inactive	
OCCCCC(O)CO (stereo not given)	inactive	
CCCC(C)=O	inactive	
COc1ccc(OC)c(N=Nc2c(O)ccc3ccccc23)c1	inactive	
CCCC(=O)c1ccccc1	inactive	
CCCC(O)C(O)CO (stereo not given)	inactive	
Cc1ccc(S(=O)(=O)Oc2ccc(N=Nc3ccc(-c4ccc(N=Nc5c(O)ccc6cc(S(=O)(=O)O)cc(S(=O)(=O)O)c56)c(C)c4)cc3C)cc2)cc1	inactive	
Nc1c(Cl)cc(Cl)cc1[N+](=O)[O-]	inactive	
CCC(C)S (stereo not given)	inactive	
